Source: PubChem BioAssay
Shown is part of a subset that was picked to be rich in hits.
IMPase Li cell: qHTS Assay for Identifying the Cell-Membrane Permeable IMPase Inhibitors: Potentiation with Lithium; CHO-M1 cells, IP1 TR-FRET (IP-One), carbachol + lithium; Potency, µM (titrated, usually from 59.4 µM), inactives show at the highest dose activity, negative = IMPase inhibition, usual class: inhibitors; 210,000 compounds, 0.35% hits; AID 1457, 2008;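 further: IP1 builds up when IMPase is blocked and the TR-FRET signal falls; plate controls were basal vehicle for no effect and high inhibitor control for full effect; nearly all actives have a fitted effect of over 50% in size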
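Lithium-sensitised IP1 accumulation assay; M1-expressing CHO cells treated 30 min at 37C with compound. Competitive antibody detection by time-resolved FRET followed a 10 min room-temperature lysis step.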
NPSR antag: qHTS Assay for Antagonists of the Neuropeptide S Receptor: cAMP Signal Transduction; Q6W5P4; CHO-NPSR cells, cAMP TR-FRET, antagonist mode; Potency, µM (series often up to 38.3 µM), inactives show at the highest dose activity change, negative = inhibition, hits mostly inhibitors; 220,000 compounds, 1% hits; AID 1461, 2008; further: nearly all actives have a fitted effect of over 50% in size
Target sequence (Q6W5P4 whole entry, looked up): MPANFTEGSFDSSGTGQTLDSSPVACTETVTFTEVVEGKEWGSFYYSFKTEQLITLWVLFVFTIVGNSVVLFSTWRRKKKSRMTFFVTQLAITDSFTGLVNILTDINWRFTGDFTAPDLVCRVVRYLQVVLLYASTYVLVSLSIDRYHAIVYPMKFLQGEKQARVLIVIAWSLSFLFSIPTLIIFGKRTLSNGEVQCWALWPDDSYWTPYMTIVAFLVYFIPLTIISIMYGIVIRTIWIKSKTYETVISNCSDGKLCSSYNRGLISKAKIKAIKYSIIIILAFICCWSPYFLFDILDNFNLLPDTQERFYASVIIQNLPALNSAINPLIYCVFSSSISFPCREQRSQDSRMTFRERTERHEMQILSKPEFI
ERK EGF inh: qHTS Assay for Inhibitors of the ERK Signaling Pathway using a Homogeneous Screening Assay; Stimulation with EGF; HEK293-V1b, EGF-stimulated phospho-ERK AlphaScreen; 130,000 compounds, 0.41% hits; Potency, µM (highest dose often 11.5 µM), for the others: at the highest dose activity change, negative = inhibition, usual class: inhibitors;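 further: plate controls were stimulated vehicle wells for no effect and unstimulated vehicle basal for full effect; nearly all actives have a fitted effect of over 55% in size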
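In this qHTS, HEK293 cells with stable type-1 vasopressin (V1b) receptor were exposed to compound at 37C for 30 min, stimulated 5 min with EGF at 25 nM, lysed, and probed for phospho-ERK by AlphaScreen.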
* marks the source's active call; other numbers are inactive results; ! = not confirmed by another sample; [ ] = another dose, or the depositor's remark. The call rests on the fitted dose curve; in most records, active means well fitted curve in the direction sought with a large enough effect; inconclusive means small, poorly fitted or top-dose-only effect, or another doubt; inactive means no such curve, though single readings can be large; an effect the other way counts as inactive or inconclusive. Unless noted, on the % scale 0 is the no-effect control and ±100 the full control effect; potency means the concentration at half of the fitted maximal effect.

What do the screens show for `Cc1ccc(NC(=O)c2snnc2C)cc1Cl`?
IMPase Li cell: -0.2%; NPSR antag: 25.5%; ERK EGF inh: -40.2%

How did COc1ccc2c(c1OC)CN1CCc3cc4c(cc3[C@H]1C2)OCO4 do in these assays?
IMPase Li cell: 6.3%; ERK EGF inh: 4.7%[25.7 µM]

What do the screens show for `COC(=O)/C(C)=C\CC12OC(C)(C)C3CC(C=C4C(=O)c5c(OC)c6c(c(CC=C(C)C)c5OC431)OC(C)(CCC=C(C)C)C=C6)C2=O` (configuration not stated)?
IMPase Li cell: 1.6%; ERK EGF inh: inconclusive

How did CC1CCCN(CC(=O)N2CCCc3ccccc32)C1 (configuration not stated) do in these assays?
IMPase Li cell: 9.0%; NPSR antag: 1.9%; ERK EGF inh: 1.6%

What do the screens show for `CCNCCC1(CC)C(=O)NC(=O)NC1=O`?
IMPase Li cell: -3.1%

Results for O=C(c1ccccc1)c1cn(CC(=O)N2CCCc3ccccc32)c2ccccc12 ?
IMPase Li cell: 3.0%[38.3 µM]; NPSR antag: 10µM*

Results for Clc1ccc(C(c2ccc(Cl)cc2)n2cc[n+](CC(OCc3ccc(Cl)cc3Cl)c3ccc(Cl)cc3Cl)c2)cc1 (configuration not stated) ?
IMPase Li cell: 21.2%; NPSR antag: 12.6µM*; ERK EGF inh: inconclusive

Results for O=Nc1ccc(Nc2ccccc2)cc1 ?
IMPase Li cell: 34.2%

What do the screens show for `CN(C)c1ncc(/C=C2/C(=O)NC(=S)N(C3CCCCC3)C2=O)cn1`?
IMPase Li cell: 7.6%; NPSR antag: 10µM*; ERK EGF inh: 5.0%

Results for O=C(O)C(Oc1nc(=S)[nH]c(=S)[nH]1)(c1ccc(Cl)cc1)c1ccc(Cl)cc1 ?
IMPase Li cell: -5.6%

How did O=C1C(=O)c2cccc3cccc1c23 do in these assays?
IMPase Li cell: 1.8%; NPSR antag: 25.2%; ERK EGF inh: 8.2%

What do the screens show for `C=C(C=O)C[C@@H]1C[C@H](O)C2OC3C[C@]4(C)OC5/C=C\CC6OC7C(CC=CCC6OC5CCCC4OC3CC2O1)OC1CC2OC3CC(=O)OC3C[C@@H](C)C[C@@]2(C)OC1C[C@@H]7C` (some centres not stated)?
NPSR antag: 0.794µM*; ERK EGF inh: 3.98µM*

How did C[C@H](CC(C#N)(c1ccccc1)c1ccccc1)N1CCCCC1 do in these assays?
IMPase Li cell: 20.8%

Results for O=c1[nH]c2ccccc2n1C1CCN(CCCC(c2ccc(F)cc2)c2ccc(F)cc2)CC1 ?
IMPase Li cell: 20.2%; NPSR antag: 6.31µM*; ERK EGF inh: 25.1µM*!

How did CC1Oc2cc3c(-c4c(O)cc(O)c5c(O)c6c(cc45)OC(C)C(C)C6=O)c(O)cc(O)c3c(O)c2C(=O)C1C (configuration not stated) do in these assays?
NPSR antag: inconclusive; ERK EGF inh: 15.8µM*

What do the screens show for `Cc1nn(C(C)(C)C)c(C)c1/C=N/OC(=O)Nc1ccc(Cl)c(Cl)c1`?
NPSR antag: 23.4%; ERK EGF inh: 31.6µM*

How did NC(=O)c1ccc(OCC(O)CN2CC=C(c3ccc(F)cc3)CC2)cc1 (configuration not stated) do in these assays?
IMPase Li cell: 13.5%; NPSR antag: -4.2%[46.1 µM]; ERK EGF inh: -0.7%

How did Cc1ccc(N2C(=O)NC(=O)/C(=C\C=C\c3ccco3)C2=O)cc1C do in these assays?
IMPase Li cell: 13.8%; NPSR antag: 12.6µM*; ERK EGF inh: inconclusive

How did C=C(CC1CC(O)[C@]2(C)OC3CC4OC5C[C@]6(C)O[C@]7(C)CCC8OC9C[C@]%10(C)OC%11C(C)=CC(=O)OC%11CC%10OC9C[C@@H](C)C8OC7CC6O[C@]5(C)C/C=C\C4OC3CC2O1)C(=O)O (some centres not stated) do in these assays?
IMPase Li cell: 7.2%; NPSR antag: 53.0%; ERK EGF inh: -12.3%[57.5 µM]

How did CCn1c(O)c(C=Nc2ccc(S(N)(=O)=O)cc2)c(=O)n(CC)c1=S do in these assays?
IMPase Li cell: -6.1%; NPSR antag: -36.6%; ERK EGF inh: 4.2%

What do the screens show for `CC(C)(C)c1cc(C#N)cc(Br)c1OP(=O)(Oc1c(Br)cc(C#N)cc1C(C)(C)C)c1ccccc1`?
IMPase Li cell: 3.5%

How did O=C(NCP(=O)(O)O)c1cccnc1 do in these assays?
IMPase Li cell: -1.3%

How did O=C(O)CNC(=O)[C@@H](CS)Cc1ccccc1 do in these assays?
IMPase Li cell: -0.9%; ERK EGF inh: inconclusive

How did CC(=O)Oc1c2c(c(CC=C(C)C)c3c1C(=O)C1=CC4CC5C(C)(C)OC(C/C=C(\C)C(=O)O)(C4=O)[C@]15O3)OC(C)(CCC=C(C)C)C=C2 (some centres not stated) do in these assays?
IMPase Li cell: 27.2%; ERK EGF inh: 12.6µM*

Results for COc1ccc2c(c[n+](C)c3c4cc5c(cc4ccc23)OCO5)c1OC ?
IMPase Li cell: 27.4%; NPSR antag: inconclusive; ERK EGF inh: 12.6µM*

Results for O=C1CC(N2CCC(n3c(=O)[nH]c4ccccc43)CC2)C(=O)N1c1ccc(F)cc1 (configuration not stated) ?
IMPase Li cell: 19.1%[38.3 µM]; NPSR antag: -12.1%[46.1 µM]

What do the screens show for `O=C(C[C@H](c1ccccc1)c1c(O)c2ccccc2oc1=O)c1ccccc1`?
IMPase Li cell: 5.4%

How did CSc1ncc(/C=C2/C(=O)NC(=O)N(C3CCCCC3)C2=O)cn1 do in these assays?
IMPase Li cell: 2.2%[38.3 µM]; NPSR antag: inconclusive

How did CCN(CC)c1ccc(CN2CC=C(c3ccc(F)cc3)CC2)cc1 do in these assays?
IMPase Li cell: 18.2%[38.3 µM]; NPSR antag: 10µM*

Results for [Cl][Pd][Cl].[S-]C1=C2N=CN[C-]2[NH+]=C[N-]1.[S-]c1ncnc2[nH]cnc12 ?
IMPase Li cell: 4.5%

What do the screens show for `[O-][Cl+2]([O-])O`?
IMPase Li cell: -3.9%

How did NS(=O)(=O)c1ccc(N=Cc2c(O)n(C3CCCCC3)c(=O)n(C3CCCCC3)c2=O)cc1 do in these assays?
IMPase Li cell: 10.7%[38.3 µM]; NPSR antag: 10µM*

How did COC(=O)c1c(C)ccc2c(O)c3c(cc12)C(=O)c1c2c(cc(O)c1C3=O)[C@@]1(C)O[C@@](C)(O2)[C@@H](O)[C@H](N(C)C)[C@H]1O do in these assays?
IMPase Li cell: 12.3%

How did Clc1ccc(COC(Cn2ccnc2)c2ccc(Cl)cc2Cl)cc1 (configuration not stated) do in these assays?
IMPase Li cell: 20.8%; NPSR antag: inconclusive; ERK EGF inh: 28.2µM*

What do the screens show for `O=C(O)[C@@H](O)[C@@H](O)C1[O][Sb][O][C@@H]1CO` (some centres not stated)?
IMPase Li cell: -3.0%

Results for O=C1C(=O)c2ccccc2-c2ccccc21 ?
IMPase Li cell: 35.3%[38.3 µM]; NPSR antag: 3.16µM*; ERK EGF inh: inconclusive

What do the screens show for `CN1C(=O)/C(=C/C=C/c2ccco2)C(=O)NC1=S`?
NPSR antag: 1.0%; ERK EGF inh: -6.7%[57.5 µM]

How did CCSCC[C@H](N)C(=O)O do in these assays?
IMPase Li cell: -6.4%

Results for Clc1ccc(CS[C@@H](Cn2ccnc2)c2ccc(Cl)cc2Cl)cc1 ?
IMPase Li cell: 17.5%; ERK EGF inh: 2.3%[25.7 µM]
